Molecules are shown by their SMILES. “And” between values parts separate entries of the source, which are not always exact repeats. Equal entries are not always repeated. More than one record can exist for a structure, and the calls need not agree. The source made the active and inactive calls. How the source made its calls: active means hit-call score of the fitted dose curve at least 0.9, where 1 is the maximum; inactive means score below 0.9.

The assay can be described thus: ATG_AP_1_CIS: Attagene CIS-FACTORIAL HepG2 Assay for human Activator Protein 1 (AP-1) (AID 2282931). To be noted: HepG2 Attagene cis-factorial AP-1 reporter mRNA; actives raise or lower the signal. Here is the method: ATG_CIS is a cell-based, multiplexed-readout assay that uses HepG2, a human liver cell line, with measurements taken at 24 hours after chemical dosing in a 24-well plate.ATG_AP_1_CIS is one of 52 assay component(s) measured or calculated from the ATG_CIS assay. It is designed to make measurements of mRNA induction, a form of inducible reporter, as detected with fluorescence intensity signals by Reverse transcription polymerase chain reaction (RT-PCR) and Capillary electrophoresis technology.Data from the assay component ATG_AP_1_CIS was analyzed into 1 assay endpoint. This assay endpoint, ATG_AP_1_CIS, was analyzed with bidirectional fitting relative to DMSO as the negative control and baseline of activity. Using a type of inducible reporter, measures of mRNA for gain or loss-of-signal activity can be used to understand the reporter gene at the transcription factor-level as they relate to the gene FOS and JUN. Furthermore, this assay endpoint can be referred to as a primary readout, because this assay has produced multiple assay endpoints where this one serves a reporter gene function. To generalize the intended target to other relatable targets, this assay endpoint is annotated to the dna binding intended target family, where the subfamily is basic leucine zipper.
Human liver HepG2 cells are transiently transfected with multiple reporter transcription units (MRTUs) in 6-well plates using FuGene 6 reagent (Roche; 3 ml FuGene/1 mg DNA). The MRTU constructs are regulated by a cis-regulating element (promoter). […] A major difference between the CIS and TRANS system is that in CIS activities of endogenous TFs are measured, whereas the TRANS assay evaluates changes in activities of exogenous, chimeric NR-Gal4 proteins. […] At the end of 24 hour incubation, total RNA was isolated using TriZol reagent (Invitrogen). The isolated RNA is then reverse-transcribed using oligo(dT) primer and Mo-MLV reverse transcriptase (Invitrogen) with DNAse I (Ambion) treatment for 30 min. The one-tenth of the produced cDNA was amplified by PCR using Taq DNA polymerase (Invitrogen) and two reporter sequence-specific primers. The PCR products were fluorescently labeled by primer extension with 6-arboxyfluorescein (6-FAM) 5'-labeled reporter sequence-specific primer (2 min at 95 C, 20 s at 68 C and 10 min at 72 C) and these products were digested with 5U of HpaI (New England Biolabs) for 2h at 37 C. The fragments were purified using Qiaquick PCR columns (Qiagen), analyzed on an ABI 3130xL genetic analyzer (Applied Biosystems) with peak positions identified by using a set of X-rhodamine (ROX)-labeled MapMarker1000 molecular weight standards (BioVentures). The raw capillary electrophoresis data was processed using Attagraph software (Attagene).
Consider `COc1c(Cl)ccc(Cl)c1C(=O)O`, for which the molecule was classed as inactive.

Turning to `N#CSCSc1nc2ccccc2s1`, the concentration at half-maximal activity (AC50) was 3.02 µM (active) and the molecule was called inactive.

On to `CC(C)(c1ccc(O)cc1)c1ccc(O)cc1`, for which the call was inactive.

As to `CCNc1nc(N)nc(Cl)n1`, the molecule was called inactive.

`COc1nc(C)nc(NC(=O)NS(=O)(=O)c2ccccc2OCCCl)n1`: the molecule was classed as inactive.

As for `CC(C)CCCCCCc1ccc(O)cc1`, the result was inactive and the AC50 is 17 µM (active).

As for `CC(=O)S[C@@H]1CC2=CC(=O)CC[C@]2(C)[C@H]2CC[C@@]3(C)[C@@H](CC[C@@]34CCC(=O)O4)[C@H]12`, the molecule was called inactive.

In the case of `CCOC(=O)C(C)Oc1ccc(Oc2cnc3cc(Cl)ccc3n2)cc1` (stereo not given), the call was inactive.

Consider `CCCCC(CC)COC(=O)c1ccccc1C(=O)O` (stereo not given), for which the molecule was called inactive.

As to `S=C(S)NCCNC(=S)S.[Mn+2].[S-]C([S-])=NCCN=C([S-])[S-].[Zn+2]`, the AC50 is 20.7 µM (active) [middle of 4 runs] and the result was inactive.

As to `C#C[C@]1(O)CC[C@H]2[C@@H]3CCC4=CC(=O)CC[C@@H]4[C@H]3CC[C@@]21CC`, the molecule was called inactive.

Regarding `CC1(C)C(C=C(Cl)Cl)C1C(=O)OCc1cccc(Oc2ccccc2)c1` (stereo not given), the outcome was inactive.

For the molecule `Cc1nn(C)c(Oc2ccccc2)c1C=NOCc1ccc(C(=O)OC(C)(C)C)cc1`, the AC50 is 0.0252 µM (active).

Consider `CC(=O)[C@H]1CC[C@H]2[C@@H]3CCC4=CC(=O)CC[C@]4(C)[C@H]3CC[C@]12C`, for which the molecule was classed as inactive; the half-maximal activity concentration (AC50) is 33.4 µM (active) and 170 µM (active).

As for `CCCCOCCOCCOCc1cc2c(cc1CCC)OCO2`, the AC50 was 50 µM (active).

Regarding `CCSC(=O)N(CC(C)C)CC(C)C`, the result was inactive.

For the molecule `CCN(Cc1c(F)cccc1Cl)c1c([N+](=O)[O-])cc(C(F)(F)F)cc1[N+](=O)[O-]`, the AC50 is 28.9 µM (active).

In the case of `CC(C)(C)[C@@H](O)[C@@H](Cc1ccc(Cl)cc1)n1cncn1`, the AC50 is 13.5 µM (active).

With `O=C(c1ccccc1)C1CCCCC1`, the result was inactive.

As to `CN(C)C(=O)Nc1ccc(Cl)c(Cl)c1`, the call was inactive and the AC50 was 27.7 µM (active).

For `CCCN(CCC)c1c([N+](=O)[O-])cc(C(F)(F)F)c(N)c1[N+](=O)[O-]`, the AC50 was 63 µM (active).

As to `c1ccc(Nc2ccccc2)cc1`, the outcome was inactive.

`CCCCOC(=O)C(C)Oc1ccc(Oc2ccc(C(F)(F)F)cn2)cc1` (stereo not given): the outcome was inactive.

As to `CSC(=O)c1cccc2nnsc12`, the molecule was classed as inactive.

For `COC(=O)c1cccc(C)c1S(=O)(=O)NC(=O)Nc1nc(OCC(F)(F)F)nc(N(C)C)n1`, the molecule was classed as inactive.

As for `COC(=O)c1c(Cl)nn(C)c1S(=O)(=O)NC(=O)Nc1nc(OC)cc(OC)n1`, the molecule was called inactive.

With `CCCCCCC(C)OC(=O)COc1nc(F)c(Cl)c(N)c1Cl` (stereo not given), the molecule was called inactive.

Consider `CCC(O)=C1C(=O)CC(C(=O)O)CC1=O` (stereo not given), for which the molecule was classed as inactive.

With `CCOC(=O)COc1cc(-n2ncc(C(F)(F)F)c(C)c2=O)c(F)cc1Cl`, the outcome was inactive.

Turning to `O=C(c1ccc(O)cc1O)c1ccc(O)cc1O`, the result was inactive.

As for `CCCN(CCC)C(=O)SCC`, the molecule was called inactive.

In the case of `O=C(Nc1ccc([N+](=O)[O-])cc1Cl)c1cc(Cl)ccc1O`, the AC50 was 1.01 µM (active).

For the molecule `COC(=O)CSc1cc(N=c2sc(=O)n3n2CCCC3)c(F)cc1Cl`, the molecule was classed as inactive.

As for `COC(=O)c1ccc(I)cc1S(=O)(=O)NC(=O)Nc1nc(C)nc(OC)n1`, the molecule was classed as inactive.

With `CCCOC(=O)NCCCN(C)C`, the result was inactive.

As a reminder, the AC50 is the concentration at which the activity in the assay is half-maximal.

Source of the values: PubChem BioAssay (EPA / NIEHS).
